# Results filed as inconclusive are left out. The source made the active and inactive calls. Calls follow the shape of the dose curve; as a rule, active = well fitted inhibition curve with a large enough effect; inconclusive = small, poorly fitted or top-dose-only effect; inactive = no such curve, though single readings can be large or run the other way.
# Molecular target: Cytochrome P450 3A7 (Homo sapiens) (UniProt P24462)
# Assay: Cytochrome P450 family 3 subfamily A member 7 (CYP3A7) small molecule antagonists: luciferase biochemical qHTS assay (AID 1963596); also: nearly all actives have a fitted effect of over 40% in size
# Conditions: P450-Glo CYP3A7 enzyme luminescence, 1 h; series mostly up to 57.4 µM; activity change, negative = inhibition: at the top concentration
# From the text: National Center for Advancing Translational Sciences [NCATS] Assay Overview: Cytochrome P450 (CYP) enzymes are membrane-bound hemeproteins that play a key role in metabolism of drugs and xenobiotics. The CYP3A subfamily is the most abundant, representing 30% of the total adult hepatic CYP content, whereas CYP3A7 is found predominantly in human fetal liver and accounts up to 50% of the total fetal hepatic CYP content. Testing the effect of chemicals on CYP isozymes is useful to minimize the adverse drug reactions and toxicities in the drug development process. Chemicals were tested for their effect on CYP enzyme activities by using P450-Glo (TM) screening systems (Promega Corporation, Madison, WI). These systems provide a luminescent method containing proluciferin substrates and are converted to luciferin products by CYP isozymes. The luciferin products formed are detected with a luciferin detection reagent, and the amount of light produced is proportional to CYP activity. P450-Glo (TM) CYP3A7 screening system (Catalog. No. V8812) was used to detect the compounds that interfere with CYP3A7 activity. The positive control compound used for CYP3A7 assay is ketoconazole (Sigma-Aldrich, St. Louis, MO).
# Assay Protocol Summary: Two ul of enzyme-substrate mix was dispensed into medium binding white/solid 1536-well plates (Greiner Bio-One North America Inc., Monroe, NC) using a Flying Reagent Dispenser (FRD, Aurora Discovery, San Diego, CA). Compounds dissolved in DMSO, and positive control (ketoconazole) were transferred to the assay plates at 23 nl using a Pintool station (Wako, San Diego, CA). The assay plates were incubated at room temperature for 10 min. Then 2 ul of NADPH regeneration solution was added to each well of the assay plates using an FRD and incubated at room temperature for 1 h. The reaction was stopped by adding 4 ul of detection reagent using an FRD and after 20 min incubation at room temperature the luminescence signal was measured using a ViewLux plate reader (Perkin Elmer, Shelton, CT). Data were expressed as relative luminescence units.
# % is scaled to controls: 0 for no effect and ±100 for the full control effect.
# Chain of Cytochrome P450 3A7 (Homo sapiens) (P24462 whole entry, looked up): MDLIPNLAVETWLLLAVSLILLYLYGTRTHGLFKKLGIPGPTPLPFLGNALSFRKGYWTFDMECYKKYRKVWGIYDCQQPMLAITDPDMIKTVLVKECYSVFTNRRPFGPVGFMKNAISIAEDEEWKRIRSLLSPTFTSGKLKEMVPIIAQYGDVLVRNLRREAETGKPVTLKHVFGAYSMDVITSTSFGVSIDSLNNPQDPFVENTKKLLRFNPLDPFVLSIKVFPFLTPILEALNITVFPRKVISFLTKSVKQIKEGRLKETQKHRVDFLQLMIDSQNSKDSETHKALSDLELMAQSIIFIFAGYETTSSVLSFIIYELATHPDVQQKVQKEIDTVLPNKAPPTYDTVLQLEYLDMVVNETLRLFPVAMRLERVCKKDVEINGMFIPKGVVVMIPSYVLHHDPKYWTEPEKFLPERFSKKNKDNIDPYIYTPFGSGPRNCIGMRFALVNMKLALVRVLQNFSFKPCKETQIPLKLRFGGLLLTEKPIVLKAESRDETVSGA
row,Compound,"activity change, negative = inhibition"
1,C=CCN1C[C@H](C(=O)N(CCCN(C)C)C(=O)NCC)C[C@@H]2c3cccc4[nH]cc(c34)C[C@H]21,-16.7% (inactive)
2,COc1ccc(Nc2cc(-c3cnc(N)nc3)nc(N3CCOCC3)n2)cn1,-23.6% (inactive)
3,NCC1OC(OC2C(N)CC(N)C(OC3OC(CO)C(O)C(N)C3O)C2O)C(N)CC1O (stereo not given),12.2% (inactive)
4,COc1cc2c(Nc3ccc(Cl)c(Cl)c3F)ncnc2cc1OCC1C[C@@H]2CN(C)C[C@@H]2C1 (stereo not given in full),10% (inactive)
5,N=C(N)N,16.8% (inactive)
6,CN(C)C/C=C/C(=O)Nc1ccc(C(=O)Nc2cccc(Nc3ncc(Cl)c(-c4c[nH]c5ccccc45)n3)c2)cc1,-4.31% (inactive)
7,Cc1ncc(CO)c(C=O)c1O,7.61% (inactive)
8,O=C(O)CCC(=O)C(=O)O,-1.01% (inactive)
9,Cc1ccccc1NC(=O)Nc1ccc(CN2C(=O)N([C@@H](CC(C)C)C(=O)N[C@@H](CC(=O)O)c3ccccc3)C(=O)C2(C)C)cc1,18.8% (inactive)
10,CCN(CC)CCNC(=O)c1cc(S(C)(=O)=O)ccc1OC,-11.8% (inactive)
11,O=C1CSc2ccccc2N1Cc1cccc(C(F)(F)F)c1,0% (inactive)
12,C[C@H](NCCc1ccc(O)cc1)[C@H](O)c1ccc(O)cc1,-26.9% (inactive)
13,O=C1OC(OC(=O)c2cccnc2Nc2cccc(C(F)(F)F)c2)c2ccccc21 (stereo not given),1.62% (inactive)
14,O=C(O)c1cc(C(F)(F)F)ccc1N1CC[C@H](OCc2ccccn2)C1,-11% (inactive)
15,NC(=O)NS(=O)(=O)c1ccc(Cl)cc1,0.53% (inactive)
16,c1ccc2[nH]c(-c3cscn3)nc2c1,4.2% (inactive)
17,Cc1c(Nc2ncccc2C(=O)O)cccc1C(F)(F)F,-23% (inactive)
18,CN(C)CC[C@@H](c1ccc(Cl)cc1)c1ccccn1,-2.2% (inactive)
19,O=C(Oc1ccccc1)c1ccccc1O,13.9% (inactive)
20,O=C(NCCN1CCOCC1)c1ccc(Cl)cc1,-20% (inactive)

row,Compound,"activity change, negative = inhibition"
1,CC#CC(=O)Nc1ccc2ncnc(Nc3cccc(Br)c3)c2c1,0% (inactive)
2,O=C(O)c1ccccc1-c1ccc(C(F)(F)F)cc1,-18.2% (inactive)
3,CCOC(=O)N1CCC(CN(Cc2ccc(Cl)cc2)Cc2ccc([N+](=O)[O-])s2)C1 (stereo not given),-3.34% (inactive)
4,CN(C)CCOC(=O)C(c1ccccc1)C1(O)CCCC1 (stereo not given),-18.1% (inactive)
5,COc1cccc(-n2nc(C(=O)O)cc2-c2ccc(C3CCCCC3)c(Cl)c2)c1,0% (inactive)
6,CC(C)NCC(O)c1ccc2ccccc2c1 (stereo not given),-20.6% (inactive)
7,CCOC(=O)C(C#N)=C(c1ccccc1)c1ccccc1,-2.04% (inactive)
8,CCO[C@H](Cc1ccc(OCCc2ccc(OS(C)(=O)=O)cc2)cc1)C(=O)O,-16.4% (inactive)
9,Cc1c(C(=O)NCCO)[n+](=O)c2ccccc2n1[O-],24.1% (inactive)
10,Cc1cccc(C)c1NC(=O)CN1CCCCCC1,-9.6% (inactive)
11,NCCCNCCSP(=O)(O)O,11.1% [at 11.5 µM] (inactive)
12,COc1ccccc1OCC(O)COC(N)=O (stereo not given),0.172% (inactive)
13,CCC(COC)n1nnc2c(Nc3ccc(OC)cc3C)nc(C)cc21 (stereo not given),0% (inactive)
14,CCCNc1ccc2ncc(-c3ccc4[nH]ncc4c3)n2n1,0.847% (inactive)
15,CC(=O)c1ccc(S(=O)(=O)NC(=O)NC2CCCCC2)cc1,-2.85% (inactive)
16,C[C@@H](N)C(=O)O,-1.56% (inactive)
17,CN1CCC(N(Cc2cccs2)c2ccccc2)CC1,-29.4% (inactive)
18,OCC(CO)N[C@H]1C[C@](O)(CO)[C@@H](O)[C@H](O)[C@H]1O,-5.3% (inactive)
19,Cc1ccc(-c2ccccc2C#N)cc1,-23.1% (inactive)
20,COC(=O)[C@H](Cc1cccc(C(=N)N)c1)[C@@H](C)NC(=O)c1ccc(-c2cc[n+]([O-])cc2)cc1,-7.2% (inactive)

# — PubChem BioAssay (NCATS)
